# The supplement of paper PMC7366291
# Counter-ions that a name gives are not always drawn. ± gives the standard deviation or the standard deviation of the averaged measurements.
# Columns and labels:
# Settings in all cases: 25 µM; exposure: 24-48 hpf
# [1] = system: Danio rerio Tg(wt1b:EGFP) embryo, pronephros; assay: glomerular separation, fold change vs DMSO control; higher = glomeruli further apart (abnormal)
# Method in brief: (§1)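 Dechorionated Tg(wt1b:EGFP) zebrafish embryos were kept from 24 to 48 hpf at 28.5°C in HEPES-buffered E3 containing 0.003% PTU, 0.5% DMSO and 25 μM compound. The pronephroi were then imaged from the dorsal side in agarose-filled 96-well plates at 470 nm with 10 z-slices, and 16 reference points were placed by hand on maximum projections in Fiji so that a macro could calculate distances and angles. Values lying more than 2 SD from the mean of a feature were discarded. Every feature is given as a fold change against the mean of DMSO-treated embryos from the same day.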
# [2] = system: Danio rerio Tg(wt1b:EGFP) embryo, pronephros; assay: glomerular width (mean of left and right), fold change vs DMSO control; higher = wider glomerulus
# Method in brief: as §1
# [3] = system: Danio rerio Tg(wt1b:EGFP) embryo, pronephros; assay: fraction of imaged embryos annotated as normal kidney; higher = less nephrotoxic; extreme values may be limits of the assay
# Method in brief: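 Tricaine-anaesthetised Tg(wt1b:EGFP) zebrafish larvae were oriented dorsally in agarose-filled 96-well plates, and their pronephroi were recorded by widefield fluorescence at 470 nm in 10 z-slices. Before this, the dechorionated embryos had been exposed in 12-well plates to 25 μM compound in 0.5% DMSO and 5 mM HEPES-buffered E3 with 0.003% PTU, from 24 to 48 hpf at 28.5°C. Maximum projections were annotated manually for each embryo, and the read-out is the fraction per treatment classed as normal kidney.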
# [4] = system: Danio rerio Tg(wt1b:EGFP) embryo, pronephros; assay: pronephric angle neck segment to proximal convoluted tubule (mean of left and right), fold change vs DMSO control; higher = larger pronephric angle
# Method in brief: as §1
Structure (SMILES),glomerular separation [1],glomerular width [2],fraction of imaged embryos annotated as normal kidney [3],pronephric angle neck segment [4]
CC(=O)Oc1ccccc1C(=O)O [Acetylsalicylic acid],1.2 ± 0.37,0.951 ± 0.019,0.917,1.01 ± 0.018
NC(=O)c1cc[n+](CC2=C(C(=O)[O-])N3C(=O)[C@@H](NC(=O)[C@@H](c4ccccc4)S(=O)(=O)O)[C@H]3SC2)cc1 [Cefsulodin sodium salt],0.67 ± 0.22,1.08 ± 0.02,0.833,0.976 ± 0.034
CCCCOc1ccc(CC(=O)NO)cc1 [Bufexamac],1.11 ± 0.37,1.015 ± 0.0014,0.75,0.9927 ± 0.0019
CC(=O)N1CCN(c2ccc(OCC3COC(Cn4ccnc4)(c4ccc(Cl)cc4Cl)O3)cc2)CC1 (configuration not stated) [Ketoconazole],0.931 ± 0.28,1.01 ± 0.082,0.75,0.994 ± 0.04
NS(=O)(=O)c1cc2c(cc1C(F)(F)F)NC(Cc1ccccc1)NS2(=O)=O (configuration not stated) [Bendroflumethiazide],1.15 ± 0.68,0.896 ± 0.043,0.875,1.09 ± 0.083
Cc1ccccc1C(OCCN(C)C)c1ccccc1 (configuration not stated) [Orphenadrine hydrochloride],0.79 ± 0.21,1.04 ± 0.013,0.833,1 ± 0.015
CN1C(C(=O)Nc2ccccn2)=C(O)c2ccccc2S1(=O)=O [Piroxicam],6.43 ± 2.4,0.525 ± 0.012,0,1.78 ± 0.095
Cn1c([N+](=O)[O-])cnc1COC(N)=O [Ronidazole],0.869 ± 0.18,0.99 ± 0.011,0.75,1.02 ± 0.016
CN(C)CCOC(=O)COc1ccc(Cl)cc1 [Meclofenoxate hydrochloride],1.19 ± 0.36,1.02 ± 0.049,0.667,1.05 ± 0.057
OC[C@H]1O[C@@H](Oc2ccc(O)cc2)[C@H](O)[C@@H](O)[C@@H]1O [Arbutin],0.869 ± 0.33,1.021 ± 0.0053,0.917,0.933 ± 0.018
OC(Cn1cncn1)(Cn1cncn1)c1ccc(F)cc1F [Fluconazole],1.11 ± 0.31,0.967 ± 0.095,0.917,0.978 ± 0.021
CCN(CC)C(=O)C1(c2ccccc2)CC1CN (configuration not stated) [Milnacipran hydrochloride],0.724 ± 0.23,1.19 ± 0.037,1,0.9653 ± 0.008
CCCc1cc(C(N)=S)ccn1 [Prothionamide],0.957 ± 0.36,0.9746 ± 0.0041,0.917,1.007 ± 0.0083
